# Source: PubChem BioAssay (several laboratories)
# Hits are enriched below; roughly 2.4% of the tested compounds scored in any of these assays.
# CendR NRP1 mod: modulators of CendR peptide binding to NRP-1, primary screen, biochemical, fluorescence polarization, uHTS. FAM-RPARPAR peptide binding to NRP-1. inhibition, % at 25 µM. Neuropilin-1 (Homo sapiens), O14786. hit rate 0.85% among 360,000;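 active = inhibition or corrected inhibition above about 18%, plus a signal ratio from 0.5 to 1.5, limit read from the data, passing the limit was not always enough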
# Target sequence (O14786 whole entry, looked up): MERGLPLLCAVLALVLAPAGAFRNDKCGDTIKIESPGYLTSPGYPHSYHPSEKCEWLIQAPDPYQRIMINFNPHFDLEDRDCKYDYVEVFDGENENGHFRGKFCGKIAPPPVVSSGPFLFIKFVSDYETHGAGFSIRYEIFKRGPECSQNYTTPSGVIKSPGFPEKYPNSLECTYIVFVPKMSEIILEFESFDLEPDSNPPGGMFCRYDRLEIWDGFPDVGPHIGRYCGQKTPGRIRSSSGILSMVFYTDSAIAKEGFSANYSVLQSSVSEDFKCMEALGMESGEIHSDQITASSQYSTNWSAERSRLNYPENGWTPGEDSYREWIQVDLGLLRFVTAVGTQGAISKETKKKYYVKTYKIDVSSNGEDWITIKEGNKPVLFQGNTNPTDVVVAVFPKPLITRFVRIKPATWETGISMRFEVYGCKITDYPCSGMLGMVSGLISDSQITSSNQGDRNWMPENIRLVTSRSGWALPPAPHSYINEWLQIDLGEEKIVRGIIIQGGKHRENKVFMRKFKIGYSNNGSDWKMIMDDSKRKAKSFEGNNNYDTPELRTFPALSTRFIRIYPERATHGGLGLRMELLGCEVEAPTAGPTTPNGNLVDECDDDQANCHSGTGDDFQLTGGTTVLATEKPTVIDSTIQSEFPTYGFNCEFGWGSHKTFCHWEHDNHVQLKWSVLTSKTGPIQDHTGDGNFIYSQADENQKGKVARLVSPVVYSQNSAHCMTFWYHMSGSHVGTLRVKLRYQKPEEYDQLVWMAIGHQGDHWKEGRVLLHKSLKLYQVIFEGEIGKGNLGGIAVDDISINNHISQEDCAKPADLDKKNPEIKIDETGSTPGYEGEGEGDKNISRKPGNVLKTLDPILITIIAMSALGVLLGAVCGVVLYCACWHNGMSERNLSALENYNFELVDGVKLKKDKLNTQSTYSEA
# APOBEC3G inh: APOBEC3G DNA deaminase inhibitors, primary screen, biochemical, fluorescence, single-stranded DNA substrate, uHTS. recombinant A3G, ssDNA deamination FAM/TAMRA fluorescence. inhibition, % at 20 µM. hit rate 0.28% among 330,000. AID 493012, 2011;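 active = inhibition of at least 40% at 20 µM, with no more than 30% in the related APOBEC3A deaminase screen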;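 note: plate controls were DMSO wells with A3G for no effect and wells lacking A3G enzyme for full effect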
# ADAM10 inh: human ADAM10 inhibitors, primary screen, biochemical, QFRET, HTS. Disintegrin and metalloproteinase domain-containing protein 10 (Homo sapiens), O14672. recombinant ADAM10, EDANS/DABCYL FRET peptide cleavage, 3 h. inhibition, % at 7 µM. hit rate 0.62% among 370,000;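 active = inhibition above a per-campaign cutoff equal to the mean of compounds falling between control-based bounds plus 3 SD, cut at about 20% in these data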;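 note: 0% = DMSO wells while the 100% control is not disclosed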
# ADAM17 inh: ADAM17 inhibitors, primary screen, biochemical, QFRET; recombinant ADAM17, EDANS/DABCYL FRET peptide cleavage; hit rate 0.83% among 370,000; inhibition, % at 6.95 µM; Disintegrin and metalloproteinase domain-containing protein 17 (Homo sapiens), P78536;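 active = inhibition above the mean of compounds lying between control limits plus 3 SD, set per campaign, cut at about 8.5% in these data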;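 note: 0% = DMSO-only wells as the low control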
# A3A deaminase: APOBEC3A ssDNA deaminase inhibitors, primary screen, selectivity assay for APOBEC3G inhibitor project, biochemical, FAM/TAMRA oligo cleavage fluorescence. inhibition, % at 20 µM. hit rate 0.41% among 330,000. DNA dC->dU-editing enzyme APOBEC-3A (Homo sapiens), P31941. recombinant A3A, FAM/TAMRA ssDNA deamination fluorescence. AID 493011, 2011;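 active = at least 40% inhibition at 20 µM here, with at most 30% in a related deaminase screen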;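 note: plate controls were A3A with DMSO for no effect and wells lacking A3A enzyme for full effect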
# A3A conf: APOBEC3A deaminase inhibitors, retest, confirmation, selectivity assay for APOBEC3G inhibitor project, biochemical, single concentration, fluorescence readout; shares compounds with A3A deaminase; recombinant A3A, ssDNA deaminase UDG fluorescence assay; inhibition, % at 20 µM; hit rate 63% among 1,400; AID 493151, 2011;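 active = inhibition reaching a set limit, 80% of the first screen's cutoff, at 20 µM in any replicate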;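 note: plate controls were DMSO wells with A3A for no effect and wells lacking A3A enzyme for full effect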
# UDG A3A counter: E. coli UDG inhibitors, confirmation, counter-screen for APOBEC3A inhibitor project, biochemical, single concentration, fluorescence, FAM/TAMRA oligo; shares compounds with A3A deaminase; UDG counterscreen, FAM/TAMRA uracil oligo fluorescence; inhibition, % at 20 µM; 1,000 tested, under 10 active; AID 504714, 2011; call rule not given here
# Numbers without * were called inactive; i = inactive; x = no result given.
SMILES,CendR NRP1 mod,APOBEC3G inh,ADAM10 inh,ADAM17 inh,A3A deaminase,A3A conf,UDG A3A counter
COc1ccc(-c2nnc(SCC(=O)NC(=O)Cc3ccccc3)n2C)cc1,9.4,10.0,-5.0,-9.9,42.9*,20.8,x
O=C(Cn1c(=O)n(Cc2ccco2)c(=O)c2c3c(sc21)CCCCC3)Nc1ccccc1,-21.8,20.5,5.2,2.8,49.3*,54.6*,x
CC(=O)Nc1cccc(C(=O)OCC(=O)Nc2c(C)nn(-c3ccccc3)c2C)c1,-4.6,0.5,0.4,-5.3,52.4*,2.4,x
COC(=O)[C@]12C[C@H](CC(=O)NCc3cccc4ccccc34)C(=O)N(Cc3ccc(Cl)cc3Cl)C1=C[C@H](C(C)C)O[C@@H]2C1CC1,x,x,-3.1,-6.4,x,x,x
Cc1ccc(S(=O)(=O)N2CC[C@@]3(Cc4ccccc4)Cc4ccccc4C[C@@H]23)cc1,x,x,3.3,1.5,x,x,x
CC(=O)c1ccc(S(=O)(=O)Nc2cccc(-n3cnnn3)c2)cc1,-6.6,22.2,-2.0,-2.5,43.5*,31.3,x
CCN(C(=O)CCc1cn(CC)c2ccccc12)c1ccc(Oc2cccnc2)cc1,x,x,4.2,7.3,x,x,x
Cc1ccc2nc3c(nc2c1C)C(O)=C3O,-11.6,-4.1,-30.7,-9.5,65.4*,6.9,8.0
COc1ccc(NC(=O)CN(C)CC(=O)NC(=O)NC2CCCCC2)cc1,-9.7,-7.3,-25.7,1.4,-4.2,x,x
COCCN1Cc2cc(C(=O)OC)c3c(c2C1=O)c1ccccc1n3S(=O)(=O)c1ccc(OC)cc1,x,x,-11.7,-1.4,x,x,x
CCOC(=O)c1ccc(NC(=O)OC[C@@H]2CSCCS(=O)(=O)N2)cc1,x,x,-8.4,-3.8,x,x,x
O=C(CSc1nnnn1-c1ccccc1)N1CCc2ccccc21,-1.7,16.9,-1.1,-3.7,41.3*,62.0*,-2.1
COC(=O)C1=C(C)N(Cc2ccccc2)C(=NCCCCO)N[C@H]1c1cccc(C(F)(F)F)c1,2.9,9.3,-16.1,-6.4,44.1*,56.9*,-1.4
COc1ccc(-n2c(COc3ccccc3)nnc2SCC(=O)Nc2ccc(OCc3ccccc3)cc2)cc1,x,x,-13.1,-5.3,x,x,x
CCN(CC(=O)Nc1ccc(OC)cc1)C(=O)c1cc(-c2cccs2)nn1-c1ccccc1,-1.5,-10.7,-5.8,2.1,78.4*,1.0,4.9
COCCNS(=O)(=O)c1ccc2c3c(cccc13)C(=O)N2C,-19.1,-3.7,i,-189.1,1.8,x,x
COC(=O)[C@]12CCCCC=C1N(CCc1ccc(OC)c(OC)c1)C(=O)[C@H](CC(=O)NCc1ccc(OC)c(OC)c1)C2,-4.1,x,-2.7,-3.2,x,x,x
O=C1c2sccc2-c2cccc3cccc1c23,16.0,x,-144.2,-42.5,x,x,x
O=C(Nc1ccccc1)Nc1cc(Cl)cc(Cl)c1,3.2,-1.8,19.1,8.3,-2.6,x,x
N#C/C(=C\c1ccc(-c2ccc([N+](=O)[O-])cc2Br)o1)C(=O)N1CCN(c2ccccc2)CC1,-18.9,2.1,-1.4,0.4,47.8*,11.4,x
COc1ccc(C(=O)C(=O)N2CCN(C(=O)c3ccccc3C(F)(F)F)CC2)cc1OC,x,x,-11.6,-4.2,x,x,x
CCOC(=O)C(Cc1ccccc1)CP(=O)(OC)[C@@H](C)NC(=O)OCc1ccccc1 (stereo not given in full),x,x,0.4,-0.1,x,x,x
Nc1ncnc2c1ncn2[C@@H]1O[C@H](C(=O)N[C@@H](CCc2ccccc2)C(=O)N2CCN(C(=O)N3CCOCC3)CC2)[C@@H](O)[C@H]1O,x,x,4.8,-0.2,x,x,x
C[N+]1(CC(=O)OCCCc2ccccc2)CCCCC1,18.3,16.4,6.2,2.4,48.3*,83.4*,2.4
CCOC(=O)c1ccc2c(c1)n(CCO)c(C)[n+]2CC,3.6,20.8,4.7,1.3,43.2*,81.5*,6.5
SMILES,CendR NRP1 mod,APOBEC3G inh,ADAM10 inh,ADAM17 inh,A3A deaminase,A3A conf,UDG A3A counter
CCCCNC(=O)NC1CCN(CC(=O)Nc2ccc3c(c2)OCCO3)CC1,x,x,-15.7,-1.1,x,x,x
CCCNC(=O)N1CC[C@H]2[C@@H]1c1cc(-c3ccc(F)cc3)ccc1N(C)[C@H]2CO,x,x,-114.2,-33.4,x,x,x
CCn1nnnc1SCC(=O)N1CCN(c2ccccc2)CC1,9.5,-0.1,0.7,-0.3,-1.3,x,x
C[N+]1(CC(O)COCC2COc3ccccc3O2)CCOCC1 (stereo not given),8.0,12.2,-1.7,-2.7,86.1*,46.2*,x
COC(=O)c1ccc2ccn(CC(=O)NC(C)C)c2c1,10.8,13.5,-356.5,-141.5,74.4*,70.5*,-2.5
Cc1ccc(C(c2c(O)nc3n(c2=O)CCS3)c2c(O)nc3n(c2=O)CCS3)cc1,-9.1,-2.6,-0.1,1.1,52.6*,11.0,1.7
CCn1c(SCC(=O)NC2CCCCC2)nc2ccccc2c1=O,4.6,15.4,1.0,-5.5,62.7*,51.3*,-3.2
CCCCn1nc(NC(=O)COC)c2cc3ccc(C)cc3nc21,3.2,14.9,x,x,46.9*,66.7*,5.6
Cc1nn(-c2ccccc2)c2nc(-c3ccco3)cc(C(=O)O)c12,-100.8,20.6,-68.5,-104.1,67.0*,48.5*,-1.3
Cc1noc(C)c1S(=O)(=O)N(C)C[C@@H]1OCc2cnnn2CCCC(=O)N([C@@H](C)CO)C[C@@H]1C,x,x,1.2,-2.7,x,x,x
COc1cc(OC)c2ccc(=O)oc2c1C(CC(=O)N1CCCC1)c1ccc2c(c1)OCO2 (stereo not given),19.1,26.4,-54.3,-12.7,47.0*,29.1,x
CCCCNS(=O)(=O)CC1NCCc2ccccc21 (stereo not given),x,x,-12.7,-6.7,x,x,x
CC(=O)CSc1nnc(-c2ccc(S(=O)(=O)N3CCOCC3)cc2)n1C,-0.2,7.6,0.3,3.8,5.3,x,x
COC(=O)c1ccc(CN2C(=O)[C@]3(OCCC=C[C@H]3C)c3cc(OC)ccc32)cc1,x,x,-9.0,-5.0,x,x,x
CCOc1ccc(-n2c(SCC(=O)c3ccc4ccccc4c3)nnc2-c2cccc(Cl)c2)cc1,x,x,6.2,4.4,x,x,x
O=S1(=O)c2ccccc2-c2c(nnn2CC2CCCCC2)CN1C1CC1,x,x,-0.3,-0.6,x,x,x
